miR122 inh: miR-122 sensor activation | actives 0.14% (n = 340,000) | activation, % at 12.5 µM | AID 623901 | Huh7 psiCHECK-miR122 Renilla luciferase sensor, 48 h;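 active = mean activation of 30% or more, with every replicate also reaching 30%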;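 note: 0% = median of neutral control wells and 100% = median of positive control wells; higher luciferase signal means stronger suppression of miR-122 activity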
Starred values were filed as active, the others as inactive. The entries come from a sample that favours hits as a whole.

SMILES | miR122 inh
C[C@H](CO)N1C[C@H](C)[C@H](CN(C)CC2CCOCC2)Oc2ncc(C#Cc3ccccn3)cc2C1=O | 5.4
CCNc1nc(N)nc(Oc2ccc(OCCOc3ccccc3)nn2)n1 | -151.2
C[C@@H]1CN([C@H](C)CO)C(=O)c2cc(C#CC3(O)CCCC3)cnc2O[C@H]1CN(C)S(=O)(=O)c1cccc(F)c1 | 6.0
C[C@@H]1CN([C@@H](C)CO)S(=O)(=O)c2ccc(C#Cc3ccccn3)cc2O[C@H]1CN(C)Cc1ccc(F)cc1 | 1.0
COCC#Cc1cnc2c(c1)C(=O)N([C@H](C)CO)C[C@@H](C)[C@H](CN(C)C(=O)Nc1ccc(OC)cc1)O2 | 5.8
C[C@@H]1CN([C@H](C)CO)S(=O)(=O)c2ccc(-c3cccc(C(=O)N(C)C)c3)cc2O[C@H]1CN(C)C(=O)Nc1ccccc1 | -13.2
C[C@H]1CN([C@@H](C)CO)C(=O)c2cc(C#Cc3ccccc3F)cnc2O[C@H]1CN(C)C(=O)C1CCOCC1 | 1.8
COc1cccc(-c2ccc3c(c2)O[C@H](CN(C)Cc2cccnc2)[C@H](C)CN([C@H](C)CO)S3(=O)=O)c1 | 1.5
Cc1ccc(S(=O)(=O)Nc2ccc3c(c2)C(=O)N(C)[C@@H]2CC[C@H](CC(=O)NCCc4ccncc4)O[C@@H]2CO3)cc1 | 45.0*
CC(=O)N(C)C[C@@H]1Oc2cc(/C=C/c3ccccc3)ccc2S(=O)(=O)N([C@H](C)CO)C[C@H]1C | -7.8
COc1ccc(NC(=O)N(C)C[C@H]2Oc3ncc(C4=CCCC4)cc3C(=O)N([C@@H](C)CO)C[C@H]2C)cc1 | 2.0
CCOC(=O)/C(=C\C=C1/Sc2ccccc2N1CC)C(C)=O | 52.1*
C[C@@H]1CN([C@H](C)CO)C(=O)c2cc(C#C[C@@H](C)O)cnc2O[C@H]1CN(C)Cc1cncnc1 | 2.8
C[C@H](CO)N1C[C@H](C)[C@H](CN(C)Cc2ccc(-c3ccccc3)cc2)Oc2cc(C#C[C@@H](C)O)ccc2S1(=O)=O | 40.7*
C[C@H](CO)N1C[C@H](C)[C@H](CN(C)C(=O)c2cccnc2)Oc2ncc(Br)cc2C1=O | 1.6
CCC(=O)N(C)C[C@H]1Oc2ncc(C#CC3(O)CCCC3)cc2C(=O)N([C@@H](C)CO)C[C@H]1C | -0.1
C[C@H]1CN([C@@H](C)CO)C(=O)c2cc(/C=C/c3ccccc3)cnc2O[C@@H]1CN(C)C(=O)C1CCOCC1 | 2.1
C[C@H]1CN([C@@H](C)CO)S(=O)(=O)c2ccc(-c3ccc(C(=O)N(C)C)cc3)cc2O[C@H]1CN(C)C(=O)C1CCOCC1 | 7.3
Cc1ccc(-c2cnc3c(c2)C(=O)N([C@H](C)CO)C[C@@H](C)[C@@H](CN(C)C(=O)c2ccncc2)O3)cc1 | 2.8
CN[C@H]1C[C@H]2c3[nH]c4ccc(-c5ccc(OC)cc5)cc4c3CCN2C(=O)[C@H]1[C@H](C)O | 32.2*
C[C@H]1CN([C@@H](C)CO)C(=O)c2cc(C#CCc3ccccc3)cnc2O[C@@H]1CN(C)Cc1ccccn1 | 0.7
COc1cccc(-c2cnc3c(c2)C(=O)N([C@H](C)CO)C[C@H](C)[C@@H](CN(C)Cc2ccccc2)O3)c1 | 4.3
C[C@H]1CN([C@@H](C)CO)S(=O)(=O)c2ccc(C#CC3CC3)cc2O[C@@H]1CN(C)Cc1ccccn1 | -66.3
Cc1ccc(S(=O)(=O)N(C)C[C@@H]2Oc3ncc(C#Cc4cccc(F)c4)cc3C(=O)N([C@H](C)CO)C[C@@H]2C)cc1 | 13.3
C[C@H](CO)N1C[C@H](C)[C@H](CN(C)C(=O)Nc2ccccc2)Oc2ncc(-c3ccccc3)cc2C1=O | 3.1
SMILES | miR122 inh
COc1ccccc1-c1ccc2c(c1)O[C@@H](CN(C)S(=O)(=O)c1ccccc1)[C@@H](C)CN([C@@H](C)CO)S2(=O)=O | 0.6
C/C=C/c1cnc2c(c1)C(=O)N([C@@H](C)CO)C[C@H](C)[C@H](CN(C)C(=O)c1cccnc1)O2 | 2.8
COCC(=O)N(C)C[C@H]1Oc2cc(-c3ccccc3F)ccc2S(=O)(=O)N([C@@H](C)CO)C[C@H]1C | 55.2*
COc1cccc(N2CCN(C(=S)Nc3cccc(C)c3)CC2)c1 | -120.7
COCC(=O)N(C)C[C@H]1Oc2ncc(/C=C/c3ccccc3)cc2C(=O)N([C@@H](C)CO)C[C@H]1C | 8.3
CCCNC(=O)C[C@H]1CC[C@@H]2[C@@H](COc3ccc(NC(=O)c4ccc(C(F)(F)F)cc4)cc3C(=O)N2C)O1 | 45.0*
C[C@H](CO)N1C[C@H](C)[C@H](CN(C)CC2CCOCC2)Oc2ncc(C3=CCCCC3)cc2C1=O | 6.5
C[C@H]1CN([C@@H](C)CO)C(=O)c2cc(-c3cccc(C#N)c3)cnc2O[C@H]1CN(C)C | 3.6
C[C@H]1CN([C@@H](C)CO)C(=O)c2cc(-c3cccnc3)cnc2O[C@H]1CN(C)C(=O)Nc1ccc(F)cc1 | 6.3
C/C=C/c1ccc([C@@H]2[C@@H](CN(C(=O)COC)C(C)C)N(C(C)=O)[C@H]2CO)cc1 | 50.0*
COCC(=O)N(C)C[C@H]1Oc2cc(-c3ccccc3F)ccc2S(=O)(=O)N([C@H](C)CO)C[C@H]1C | 46.4*
C/C=C/c1ccc2c(c1)O[C@H](CN(C)C(=O)CC1CC1)[C@H](C)CN([C@@H](C)CO)S2(=O)=O | -6.0
CCOc1ccc(CCNC(=O)C2CCN(S(=O)(=O)N3CCC(C)CC3)CC2)cc1OCC | 33.3*
COc1ccccc1-c1ccc2c(c1)O[C@H](CN(C)S(=O)(=O)c1ccc(C)cc1)[C@H](C)CN([C@H](C)CO)S2(=O)=O | -55.5
CN1C(=O)c2cc(NC(=O)c3ccc(C(F)(F)F)cc3)ccc2OC[C@H]2O[C@H](CC(=O)NCc3ccc4c(c3)OCO4)CC[C@H]21 | 33.3*
Cc1ccccc1-c1ccc2c(c1)O[C@@H](CN(C)C(=O)Nc1ccc(F)cc1)[C@@H](C)CN([C@@H](C)CO)S2(=O)=O | 37.7*
C[C@H](CO)N1C[C@H](C)[C@@H](CN(C)Cc2cncnc2)Oc2cc(-c3cncnc3)ccc2S1(=O)=O | 5.3
CNC[C@@H]1Oc2cc(C#Cc3cccc(F)c3)ccc2S(=O)(=O)N([C@H](C)CO)C[C@H]1C | -13.0
COCC(=O)N(C)C[C@H]1Oc2ncc(/C=C/c3ccccc3)cc2C(=O)N([C@H](C)CO)C[C@@H]1C | 3.7
COCC#Cc1ccc2c(c1)O[C@@H](CN(C)Cc1cncnc1)[C@@H](C)CN([C@@H](C)CO)S2(=O)=O | -3.6
C/C=C/c1ccc2c(c1)O[C@H](CN(C)S(C)(=O)=O)[C@H](C)CN([C@H](C)CO)S2(=O)=O | -13.4
COCC(=O)N(C)C[C@H]1Oc2cc(-c3cccc(F)c3)ccc2S(=O)(=O)N([C@@H](C)CO)C[C@@H]1C | -6.1
C[C@@H]1CN([C@@H](C)CO)C(=O)c2cc(-c3cccc(F)c3)cnc2O[C@H]1CN(C)C(=O)c1cccc(F)c1 | 4.1
CCCNC(=O)N(C)C[C@H]1Oc2cc(C#CC(C)C)ccc2S(=O)(=O)N([C@H](C)CO)C[C@@H]1C | -44.0
CCOc1ccc(S(=O)(=O)N2CCC(C(N)=O)CC2)c2ccccc12 | -90.0
C[C@@H]1CN([C@H](C)CO)C(=O)c2cc(C#Cc3ccc(F)cc3)cnc2O[C@@H]1CN(C)CC1CCOCC1 | 2.9
O=C(NNS(=O)(=O)c1ccc(Cl)cc1)c1cccs1 | -115.6
C[C@@H]1CN([C@H](C)CO)S(=O)(=O)c2ccc(C#C[C@@H](C)O)cc2O[C@H]1CN(C)Cc1cccnc1 | 2.1
Cc1ccccc1-c1ccc2c(c1)O[C@@H](CN(C)C(=O)Nc1ccccc1)[C@@H](C)CN([C@@H](C)CO)S2(=O)=O | -3.8

Bioassay records: PubChem, Broad Institute
